Bioassay records: PubChem, National Center for Advancing Translational Sciences (NCATS)
The list is not random: actives were taken first. Their share in the collection is about 14%.
Giardia FBPA inh: blocks Giardia fructose-bisphosphate aldolase activity. purified Giardia FBPA. A8B2U2. Potency, µM (titrated, usually from 59.6 µM), inactives show top-dose activity, negative = inhibition, hits mostly inhibitors. actives 0.71% (n = 290,000); also: potency is read from the fitted curve at half-maximal effect; nearly all actives have a fitted effect of over 55% in size
Target sequence (A8B2U2 whole entry, looked up): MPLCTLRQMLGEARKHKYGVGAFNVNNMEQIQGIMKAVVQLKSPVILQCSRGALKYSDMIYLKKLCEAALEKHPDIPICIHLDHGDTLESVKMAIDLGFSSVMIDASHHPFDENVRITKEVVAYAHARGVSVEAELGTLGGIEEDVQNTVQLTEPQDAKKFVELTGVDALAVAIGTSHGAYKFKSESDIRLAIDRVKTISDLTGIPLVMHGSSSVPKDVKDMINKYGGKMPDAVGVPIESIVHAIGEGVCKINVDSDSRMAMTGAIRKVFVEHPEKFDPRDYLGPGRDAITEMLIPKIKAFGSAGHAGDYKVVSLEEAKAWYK
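Giardia FBPA (40 nM reagent) was preincubated 10 min at RT with compound (up to 57.5 uM final), then substrate plus GAPDH/TPI/NAD/arsenate coupling system with diaphorase/resazurin was added; resorufin fluorescence (525/598 nm) was read after 20 min.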
HCMV antiviral: inhibitors of human cytomegalovirus. activity change, negative = inhibition, % at 57.5 µM. actives 4.5% (n = 410,000). HFF cells, HCMV-luciferase reporter, 72 h; active compounds read low; in the data active = activity change below about -60%; inconclusive = no clear call, values can overlap the other calls; inactive = above about -39%
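Human foreskin fibroblasts infected with luciferase-reporter HCMV at MOI 1 PFU/cell, compounds at two doses. Luciferase measured 72 h post infection; normalized to buffer-only basal and Salinomycin (10uM) controls.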
Sm TGR inh: S. mansoni TGR enzyme inhibition; Potency, µM (top dose mostly 114 µM), without a hit: at the top dose activity change, negative = inhibition, usual class: inhibitors; Q962Y6; actives 3% (n = 360,000); AID 485364; purified TGR, DTNB reduction, TNB absorbance 405 nm; also: potency is read from the fitted curve at half-maximal effect; nearly all actives have a fitted effect of over 60% in size
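First, TGR (20 nM dispensed) and NADPH were mixed with compound. Second, a 15 min room-temperature incubation followed. Third, further NADPH and then DTNB were added to start the reaction. Finally, TNB absorbance was monitored kinetically.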
Pf growth 48h: inhibits P. falciparum growth in the first generation, 48 h; P. falciparum luciferase growth in erythrocytes, 48 h; Potency, µM (doses to about 28.7 µM), inactives show at the highest dose activity change, negative = inhibition, actives largely listed as inhibitors; actives 5.9% (n = 310,000); also: potency is read from the fitted curve at half-maximal effect
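Luciferase-expressing parasites in RBCs, 2% Hct / 0.1% parasitemia final; RPMI 1640 + 0.5% Albumax; 37 C, 5% CO2, one generation; luminescence read-out, lower signal = inhibition.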
Pf growth 96h: inhibits malaria parasite growth, 96 h; P. falciparum luciferase reporter growth, 96 h; Potency, µM (highest dose often 28.7 µM), without a hit: top-dose activity change, negative = inhibition, most hits filed as inhibitors; actives 6.9% (n = 320,000); also: potency is read from the fitted curve at half-maximal effect
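Delayed-death screen, second-generation endpoint: infected erythrocytes, 2% hematocrit, 0.05% parasitemia final; 96 hours at 37 C, 5% CO2; luciferase detection reagent; luminescence decrease equals reduced growth.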
An asterisk follows results filed as active; u = inconclusive; x = not tested or not shown; + = active, no number; [ ] = dose if it differs, or a comment. Unless noted, calls follow the shape of the dose curve; as a rule, active = well fitted curve in the direction sought with a large enough effect; inconclusive = small, poorly fitted or top-dose-only effect, or another doubt; inactive = no such curve, though single readings can be large; an effect the other way counts as inactive or inconclusive. % is scaled to controls: 0 for no effect and ±100 for the full control effect.

SMILES	Giardia FBPA inh	HCMV antiviral	Sm TGR inh	Pf growth 48h	Pf growth 96h
CCc1nn(-c2ccccc2)c2c1-c1cc(OC)c(OC)cc1C1(N2)C(=O)Nc2ccccc21 (centres undefined)	-8.7%	-10.5	0.0%	x	2.62µM*
O=C(CSc1n[nH]c(=O)[nH]c1=O)c1ccccc1[N+](=O)[O-]	-9.2%	0.0	44.7µM*	-6.7%	u
CC(C)CNC(=S)N1CCN(c2nc(-c3ccc(Cl)cc3)cs2)CC1	13.0%	u	5.1%	-8.1%	10.4µM*
CSc1cccc(NC(=O)/C=C/c2ccc(Cl)cc2)c1	-14.2%	-18.1	2.7%	-8.9%	-28.4%
O=C(NCCc1ccccc1F)C1CCCN1S(=O)(=O)c1ccc2ccccc2c1 (centres undefined)	-1.5%	-11.8	-3.7%	u	48.3%
COc1ccccc1C(=O)OCC(=O)Nc1cccc(S(=O)(=O)N2CCCC2)c1	x	-11.3	-6.1%	u	-2.9%
CCc1ccc(NC(=O)C(=O)NCC(c2cccnc2)N2CCN(C)CC2)cc1 (centres undefined)	x	-13.3	u	x	x
Cn1c(=O)n(C)c2cc(N3CCOCC3)c(NC(=O)c3ccccc3Br)cc21	x	-6.6	-12.7%	x	x
CC(C)CN1CCc2nc(Nc3ccc(F)cc3F)ncc2C1	x	57.9	-2.4%	x	x
CN(C(=O)c1ccc2c(c1)SC1=NS(=O)(=O)CCN12)C(c1ccccc1)c1ccccc1	0.3%	53.1	-16.3%	11.7µM*	11.7µM*
CCOC(=O)c1c(N)c2cc([N+](=O)[O-])ccc2n1C	0.0%	-16.3	0.1%	95.8%	45.7%
CCN1CCN(C(=O)c2ccc3c(c2)N(Cc2c(F)cccc2Cl)C(=O)c2ccccc2S3)CC1	x	-23.8	2.9%	x	x
C=C1C[C@H]2[C@@H]3CCc4cc(OC)ccc4[C@H]3CC[C@]12C	x	-69.4*	-0.9%	7.2%	78.7%
COc1ccc(CN(C(=O)c2nsc(Cl)c2Cl)C(C(=O)NC2CCCCC2)c2ccc(OC)cc2)cc1 (centres undefined)	-3.2%	-36.3	15.4%	u	u
Cc1nn(CC(=O)NCCc2ccco2)c(=O)c2nn(-c3ccccc3)c(C)c12	9.2%	-35.4	31.6µM*	15.1%	6.9%
Cc1ccc2cc(CCNC(=O)c3ccc(S(=O)(=O)N4CCOCC4)cc3)c(=O)[nH]c2c1	x	-23.9	1.2%	u	13.1µM*
CCC(C)(C)NC(=O)C(c1cccc(OC)c1OC)N(CCOC)C(=O)CCC(=O)Nc1cc(C)on1 (centres undefined)	x	-37.0	-4.3%	2.9%	10.4µM*
CCOc1ccc(N(C)S(=O)(=O)c2ccc(C)c(C(=O)N3CCN(Cc4ccc5c(c4)OCO5)CC3)c2)cc1	x	-23.5	x	x	x
COC(=O)CCCC1=CC2=C(c3ccccc3)C(=O)C(C)(OC(=O)C3CCCC3)C(=O)C2=CN1Cc1ccccc1 (centres undefined)	-5.5%[12.9 µM]	x	x	x	x
CCc1ccc(NC(=S)NC(=O)c2c(-c3ccccc3Cl)noc2C)cc1	-3.8%	-10.2	-9.3%	11.7µM*	7.38µM*
CCOC(=O)c1c(NC(=O)CSc2nnc(-c3c[nH]c4ccccc34)n2C)sc2c1CCCC2	-4.6%	6.2	-14.4%	u	u
CC(C)C(C(=O)NCc1ccco1)N(C(=O)CNS(=O)(=O)c1ccc(Cl)cc1)C1CCCC1 (centres undefined)	-15.2%	-1.8	44.7µM*	u	u
O=C(/C=C/c1ccc(Cl)cc1)NC(=S)Nc1ccc(NC(=O)c2ccco2)cc1	-2.0%	-69.7*	-1.9%	-13.6%	14.7µM*
Cc1ccc(NC(=O)CCC(=O)N/N=C/c2ccccc2O)cc1	-10.4%	3.0	9.6%	-3.7%	-52.6%
CCOc1cccc2sc(N(Cc3cccnc3)C(=O)C3CCCCC3)nc12	x	+	10.0%	x	x
SMILES	Giardia FBPA inh	HCMV antiviral	Sm TGR inh	Pf growth 48h	Pf growth 96h
COc1cccc(-c2cn3c(n2)sc2cc(C(=O)NC4CCCCCC4)ccc23)c1	x	x	-3.8%	x	x
CC(Sc1nnc(NCc2ccccc2)s1)C(=O)Nc1ccc2c(c1)C(=O)c1ccccc1C2=O (centres undefined)	-0.9%	24.5	0.6%	39.7%	1.8%
CC1(C)Cc2nc(NC3CCCCC3)c(C#N)cc2CO1	0.7%	-14.8	x	9.28µM*	15.0%
C[C@@H](NC(=O)[C@@H]1CCCN1C(=O)[C@@H]1CCCN1C(=O)c1cccs1)c1ccccc1	x	4.8	x	x	x
Cc1c(-c2ccccc2)oc2cc(O)ccc2c1=O	20.1%	x	x	x	x
O=C(COC(=O)CNC(=O)C1CCCCC1)NCc1ccc(Cl)cc1	x	78.0	x	x	x
COc1ccccc1/C=N/NC(=O)c1ccc(NC(=O)c2cccc([N+](=O)[O-])c2)cc1	-3.0%	x	8.1%	5.22µM*	-0.7%
CCC(C)N1C(=O)/C(=C\c2cnc(N(C)C)nc2)C(=O)NC1=S (centres undefined)	-12.9%	-39.2	10µM*	-7.4%	-27.5%
CN(C(=O)c1cccc(NC(=O)Cc2ccc(NC(=O)C3CCCN(C(=O)CCc4ccccc4)C3)cc2)c1)C1CCCC1 (centres undefined)	x	-71.6*	x	x	x
